High-throughput results deposited in PubChem by several laboratories.
PolyA inh = yeast polyadenylation inhibition; S. cerevisiae SKY197-pL101 polyadenylation reporter, beta-gal luminescence; efflux-impaired pdr1/pdr3 knockout yeast; score 100 = 6 SD above DMSO; activity score, % at 12 µM; 300,000 compounds, 0.02% hits;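 active = lowest replicate activity score at least 50, where 100 means six control SD above control mean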;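 also: yeast exposed to compound for 9 h at 30 °C; higher score means more reporter readthrough which indicates perturbed polyadenylation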
hgDAF-12 ag = agonists of H. glycines DAF-12 nuclear receptor | HEK293 GAL4-hgDAF12 UAS-luciferase reporter, agonist luminescence; normalized to butyrate control | activation, % at 6.8 µM | 370,000 compounds, 1.8% hits | AID 687014;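 active = activation above a cutoff set at the mean of all screened compounds plus 3 SD, cut at about 10% in these data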;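 also: 0% = DMSO wells and 100% = sodium butyrate wells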
DAX1 inh-1 = blocks DAX1 repression of SF-1 activated StAR promoter; HEK293T StAR-luciferase reporter, SF-1/DAX-1 repression relief; inhibition, % at 6.8 µM; 370,000 compounds, 1.1% hits; AID 652010;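 active = inhibition above the mean over all tested compounds plus 3 SD, cut at about 3.6% in these data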;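 also: 0% = DAX-1 cells with DMSO and 100% = cells lacking DAX-1 with DMSO; higher inhibition means more luminescence from relief of DAX-1 repression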
hcDAF-12 act = activators of H. contortus DAF-12 nuclear receptor; HEK293 hcDAF-12 lit1-tk-luc reporter, luminescence; 0% DMSO, 100% Δ7-dafachronic acid; activation, % at 6.8 µM; 370,000 compounds, 1.4% hits; AID 652067;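 active = activation above the mean of all tested compounds plus 3 SD, cut at about 5.5% in these data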;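 also: 100% = response to 3 µM Δ7-dafachronic acid high control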
ssDAF12 agonist = activators of S. stercoralis DAF-12 nuclear receptor. 370,000 compounds, 1% hits. AID 652126. activation, % at 6.8 µM. HEK293 ssDAF-12/GRIP1 lit1-tk-luc reporter, luminescence; % of 3 µM dafachronic acid response;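 active = activation above the mean over all tested compounds plus 3 SD, cut at about 0.9% in these data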;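 also: 0% = DMSO-only wells and 100% = 3 µM delta7-dafachronic acid wells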
DAX1 inh-2 = inhibitors of human orphan nuclear receptor DAX1 (NR0B1); P51843; HEK293 Gal4-DAX1 luciferase reporter, luminescence; inhibition, % at 6.75 µM; 340,000 compounds, 0.99% hits; AID 504766;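 active = inhibition above the mean over all tested compounds plus 3 SD, cut at about 4.2% in these data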;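 also: 0% = DAX1-transfected cells with DMSO and 100% = empty-vector control cells with DMSO; inhibition shows as a rise in luminescence from relieved DAX1 repression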
Target sequence (P51843 207-470 limits assumed): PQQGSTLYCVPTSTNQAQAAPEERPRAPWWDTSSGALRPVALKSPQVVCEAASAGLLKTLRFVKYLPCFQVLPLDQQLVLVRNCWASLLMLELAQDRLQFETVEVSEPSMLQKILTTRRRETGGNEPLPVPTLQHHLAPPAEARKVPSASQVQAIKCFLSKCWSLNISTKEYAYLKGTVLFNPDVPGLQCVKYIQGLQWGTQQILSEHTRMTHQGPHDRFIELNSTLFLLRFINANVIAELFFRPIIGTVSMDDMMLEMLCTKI
hgDAF12 conf = hgDAF-12 agonism, confirmation assay; shares compounds with hgDAF-12 ag; HEK293 GAL4-hgDAF12 luciferase reporter, agonist mode; percent of butyrate response; activation, % at 6.8 µM; AID 743050; 3,300 compounds, 80% hits;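 active = mean activation over triplicate wells above the hit cutoff derived from the earlier primary screen, cut at about 11% in these data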;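 also: 0% = DMSO low control and 100% = 2 mM sodium butyrate high control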
LXR ag 2 = activates human LXR-beta, counter-screen for DAF-12 agonists | shares compounds with hgDAF-12 ag | HEK293 Gal4-LXR luciferase reporter, 24 h | activation, % at 6.8 µM | 3,300 tested, under 10 active;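 active = mean activation of the triplicate above a set limit carried over from the primary screen, none filed active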
Target sequence (P55055 whole entry, looked up, the tested form may be a part): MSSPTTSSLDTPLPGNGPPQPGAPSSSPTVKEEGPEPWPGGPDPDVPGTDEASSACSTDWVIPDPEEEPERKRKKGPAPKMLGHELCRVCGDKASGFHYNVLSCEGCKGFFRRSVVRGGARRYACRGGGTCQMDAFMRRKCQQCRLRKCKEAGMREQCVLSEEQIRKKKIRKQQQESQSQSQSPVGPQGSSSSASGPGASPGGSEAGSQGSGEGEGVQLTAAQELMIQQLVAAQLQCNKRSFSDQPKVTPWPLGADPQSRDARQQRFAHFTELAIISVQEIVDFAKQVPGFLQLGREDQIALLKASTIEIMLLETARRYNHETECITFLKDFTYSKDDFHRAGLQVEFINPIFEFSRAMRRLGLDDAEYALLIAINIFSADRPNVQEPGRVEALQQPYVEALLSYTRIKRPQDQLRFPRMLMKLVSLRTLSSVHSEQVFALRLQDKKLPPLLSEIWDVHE
Active calls of the source: *. Only some compounds are listed: those with a hit (about 4.1% of all), similar ones and a draw of the others.

What do the screens show for `N#CCC[C@@H]1CC[C@]2(CCCN(Cc3ccccc3)C2)O1`?
hgDAF-12 ag: -0.2; DAX1 inh-1: -0.6; hcDAF-12 act: -2.8; ssDAF12 agonist: -0.2

How did Cc1ncc([N+](=O)[O-])n1S(=O)(=O)c1cc(Br)ccc1Br do in these assays?
PolyA inh: -7.3; hgDAF-12 ag: -1.6; DAX1 inh-1: 0.0; hcDAF-12 act: -0.3; ssDAF12 agonist: -0.3; DAX1 inh-2: 0.8

Results for Cc1cccc(CSc2cn(CC(=O)N3CCOCC3)c3ccccc23)c1 ?
PolyA inh: 11.0; hgDAF-12 ag: 14.2*; DAX1 inh-1: 0.8; hcDAF-12 act: 4.3; ssDAF12 agonist: 0.3; DAX1 inh-2: 5.2*; hgDAF12 conf: 13.1*; LXR ag 2: 0.3

Results for CCOC(=O)N/N=C/c1cn(CCCOc2ccccc2)c2ccccc12 ?
PolyA inh: -12.1; hgDAF-12 ag: 5.8; DAX1 inh-1: 0.1; hcDAF-12 act: -0.6; ssDAF12 agonist: -1.1; DAX1 inh-2: -2.1

Results for Cc1cc(=O)[nH]c(Nc2cccc(Cl)c2C)n1 ?
PolyA inh: -4.3; hgDAF-12 ag: 1.2; DAX1 inh-1: -0.4; hcDAF-12 act: -0.8; ssDAF12 agonist: -1.2; DAX1 inh-2: 1.2

How did Cc1oc(-c2ccc(-c3ccccc3)cc2)nc1CN1CCN(CC(=O)N(C)C)CC1 do in these assays?
PolyA inh: -6.1; hgDAF-12 ag: 14.8*; DAX1 inh-1: 2.6; hcDAF-12 act: 6.5*; ssDAF12 agonist: 0.4; DAX1 inh-2: 1.4; hgDAF12 conf: 13.8*; LXR ag 2: 0.9

What do the screens show for `Nc1nc(COC(=O)c2ccco2)nc(Nc2ccccc2)n1`?
hgDAF-12 ag: 3.3; DAX1 inh-1: 1.6; hcDAF-12 act: -0.9; ssDAF12 agonist: -0.7; DAX1 inh-2: 3.7

How did CSc1ccc(C2NC(=O)c3ccccc3N2)cc1 (centres undefined) do in these assays?
PolyA inh: -3.7; hgDAF-12 ag: 14.7*; DAX1 inh-1: -0.3; hcDAF-12 act: 3.1; ssDAF12 agonist: -0.2; DAX1 inh-2: 4.6*; hgDAF12 conf: 13.9*; LXR ag 2: 0.4

Results for CCC(C)N(C(=O)CSc1nnc(-c2cccnc2)n1C1CCCCC1)C(C)CC (centres undefined) ?
hgDAF-12 ag: -2.2; DAX1 inh-1: -1.3; hcDAF-12 act: -1.2; ssDAF12 agonist: -1.3

Results for CCOc1cccc2sc(NC(=O)CC)nc12 ?
PolyA inh: 6.9; hgDAF-12 ag: -1.1; DAX1 inh-1: -0.4; hcDAF-12 act: -2.8; ssDAF12 agonist: -1.4; DAX1 inh-2: -0.3

What do the screens show for `COc1ccc(Nc2nc(N)c3ccccc3n2)c(OC)c1`?
PolyA inh: 3.0; hgDAF-12 ag: 13.3*; DAX1 inh-1: 1.5; hcDAF-12 act: 4.2; ssDAF12 agonist: 0.5; DAX1 inh-2: 4.8*; hgDAF12 conf: 15.3*; LXR ag 2: 0.6

How did O=C(NCCc1ccccc1)c1c(F)cccc1F do in these assays?
PolyA inh: 2.6; hgDAF-12 ag: 14.2*; DAX1 inh-1: 3.9*; hcDAF-12 act: 2.5; ssDAF12 agonist: -0.1; DAX1 inh-2: 0.5; hgDAF12 conf: 12.5*; LXR ag 2: 0.5

Results for COc1ccccc1C(=O)NNC(=O)c1ccc(Br)cc1 ?
PolyA inh: -6.5; hgDAF-12 ag: 7.3; DAX1 inh-1: 0.7; hcDAF-12 act: 3.1; ssDAF12 agonist: -0.8; DAX1 inh-2: 0.1

Results for CCCc1cc(C(=O)Nc2cc(Br)ccc2O)no1 ?
PolyA inh: 0.9; hgDAF-12 ag: 14.9*; DAX1 inh-1: -1.3; hcDAF-12 act: 2.6; ssDAF12 agonist: -1.5; DAX1 inh-2: -0.5; hgDAF12 conf: 5.9; LXR ag 2: 0.3

What do the screens show for `C=CCOC(=O)N[C@@H](c1cccc(OC)c1)[C@@H](C)/C=C/CC(=O)O`?
hgDAF-12 ag: -3.1; DAX1 inh-1: 0.1; hcDAF-12 act: 0.2; ssDAF12 agonist: -1.2

Results for Cc1ccc(Cn2cc(COC(=O)Nc3ccc(F)cc3)nn2)cc1 ?
hgDAF-12 ag: 4.0; DAX1 inh-1: 0.2; hcDAF-12 act: 0.4; ssDAF12 agonist: -0.6

Results for COc1cccc(C(=O)NC(=O)Nc2cc(C)[nH]n2)c1 ?
PolyA inh: 9.2; hgDAF-12 ag: 14.9*; DAX1 inh-1: 3.2; hcDAF-12 act: 4.4; ssDAF12 agonist: -0.5; DAX1 inh-2: 8.1*; hgDAF12 conf: 14.2*; LXR ag 2: 0.6

Results for O=C(N/N=C1\CCCc2ccccc21)c1ccccc1[N+](=O)[O-] ?
PolyA inh: -1.7; hgDAF-12 ag: -1.2; DAX1 inh-1: -0.6; hcDAF-12 act: -0.7; ssDAF12 agonist: -0.9; DAX1 inh-2: -1.2

Results for CCn1nccc1C(=O)Nc1ccc(Cl)cn1 ?
PolyA inh: -2.5; hgDAF-12 ag: 1.8; DAX1 inh-1: 0.4; hcDAF-12 act: 0.6; ssDAF12 agonist: -0.6; DAX1 inh-2: 0.1

Results for C/C(=N\Nc1nc2ccccc2[nH]1)c1ccc2c(c1)OCO2 ?
PolyA inh: -16.9; hgDAF-12 ag: 2.4; DAX1 inh-1: 0.5; hcDAF-12 act: -1.4; ssDAF12 agonist: -2.0; DAX1 inh-2: -0.3

What do the screens show for `C=CCN1C(=O)[C@H]2CCC=C[C@H]2[C@@H]1c1cccc(C)c1`?
hgDAF-12 ag: -0.2; DAX1 inh-1: -0.2; hcDAF-12 act: -0.9; ssDAF12 agonist: -0.2; DAX1 inh-2: -0.9

How did CCCCC(=O)N1CCCC(c2nc(-c3cccc(OC)c3)no2)C1 (centres undefined) do in these assays?
PolyA inh: -15.1; hgDAF-12 ag: 14.9*; DAX1 inh-1: 1.5; hcDAF-12 act: 0.9; ssDAF12 agonist: -1.4; DAX1 inh-2: 1.6; hgDAF12 conf: 5.6; LXR ag 2: 0.3

Results for Cc1ccccc1Cn1nc(C)c(NC(=O)c2sc3ccccc3c2Cl)c1C ?
PolyA inh: 8.5; hgDAF-12 ag: -5.2; DAX1 inh-1: -2.0; hcDAF-12 act: -1.7; ssDAF12 agonist: -1.7; DAX1 inh-2: -2.5

How did CCCc1nc2ccc(C)cn2c1Cc1ccc(C)cc1 do in these assays?
hgDAF-12 ag: 13.8*; DAX1 inh-1: 1.3; hcDAF-12 act: 4.5; ssDAF12 agonist: -0.2; hgDAF12 conf: 9.3; LXR ag 2: 0.5
